An excerpt weighted towards active compounds, which were near 0.51% of everything screened.
Epigenetic reg = derepresses silenced GFP reporter in murine cells; murine LDR cells, GFP reporter derepression, 30 h; Potency, µM (titrated, usually from 53.9 µM), most hits filed as activators; AID 1865; 280,000 compounds, 0.2% hits; note: nearly all actives have a fitted effect of over 60% in size
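Derepression of a silenced CMV-GFP reporter in murine LDR cells is scored by enumerating GFP-positive cells with a laser-scanning microplate cytometer after 30 hours of treatment at 37 C.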
PINK1 modulator = modulators of PINK1 expression | 410,000 compounds, 0.2% hits | PINK1 immunofluorescence, high-content cytometry, 24 h | Potency, µM (titrated, usually from 76.6 µM), actives largely listed as activators | AID 624263; active = well fitted activation curve with a large enough effect; inconclusive = small, poorly fitted or top-dose-only effect; cell line not stated here; note: nearly all actives have a fitted effect of over 65% in size
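Compound titrations (5 concentrations, 24 h) on a stable cell line; DMSO and CCCP controls. Endpoint: fixed-cell PINK1 immunofluorescence with mitochondrial, cell and nuclear markers, scanned by microplate cytometer.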
Vif-A3F inh = Vif-A3F binding inhibition. AID 602313. 390,000 compounds, 0.2% hits. Potency, µM (highest dose often 46.1 µM). HeLa A3F-eYFP + Vif (tagged APOBEC3F with the HIV-1 protein that degrades it), YFP fluorescence increase; note: nearly all actives have a fitted effect of over 65% in size
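Fluorescence increase (Ex 488/Em 500-530) after overnight compound treatment at 37 deg C flags inhibition of Vif-driven A3F-eYFP loss in stable HeLa A3F-eYFP/Vif cells seeded overnight beforehand.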
Vif-A3G inh = inhibitors of Vif-APOBEC3G interaction. Q9HC16. HeLa A3G-eYFP + Vif (tagged APOBEC3G with the HIV-1 protein that degrades it), YFP fluorescence, overnight. Potency, µM (series often up to 46.1 µM), actives largely listed as inhibitors. 410,000 compounds, 0.076% hits. AID 602310; note: nearly all actives have a fitted effect of over 60% in size
Target sequence (Q9HC16 whole entry, looked up): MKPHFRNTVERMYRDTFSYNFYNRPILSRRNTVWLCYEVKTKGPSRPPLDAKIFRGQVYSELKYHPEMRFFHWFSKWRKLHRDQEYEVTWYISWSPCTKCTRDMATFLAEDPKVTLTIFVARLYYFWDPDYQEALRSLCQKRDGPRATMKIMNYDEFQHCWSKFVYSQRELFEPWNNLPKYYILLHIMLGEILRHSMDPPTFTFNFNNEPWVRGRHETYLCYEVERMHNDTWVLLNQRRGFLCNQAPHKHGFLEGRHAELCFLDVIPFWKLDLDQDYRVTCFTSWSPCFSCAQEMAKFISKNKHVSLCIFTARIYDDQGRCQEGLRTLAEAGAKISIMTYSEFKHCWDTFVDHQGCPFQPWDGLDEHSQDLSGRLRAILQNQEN
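HeLa cells stably expressing Vif and C-terminally eYFP-tagged A3G, seeded overnight at 37 deg C, then exposed to compound by pintool overnight at 37 deg C. Rise in yellow fluorescence (Ex 488/Em 500-530, Acumen) marks blocked Vif-driven A3G degradation.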
Numbers stand for hits; - = inactive; ? = inconclusive; . = no result given. Unless noted, calls come from the whole dose curve; as a rule, active = well fitted curve in the direction sought with a large enough effect; inconclusive = small, poorly fitted or top-dose-only effect, or another doubt; inactive = no such curve, though single readings can be large; an effect the other way counts as inactive or inconclusive.

SMILES	Epigenetic reg	PINK1 modulator	Vif-A3F inh	Vif-A3G inh
O=c1[nH]c(=O)n(-c2ccc(F)cc2)c2c1C(C(F)(F)F)(C(F)(F)F)N=C(c1ccc(F)cc1)N2	-	10µM	-	-
CCOC(=O)NC(=O)/C(C#N)=N\Nc1ccc(Cl)cc1	-	-	-	-
CCc1nnc(NC(=O)CSc2nc3cc4c(cc3cc2CC)OCCO4)s1	-	11µM	-	-
COc1ccc(CN2CCCC(n3cc(C(=O)NC4CCCC4)nn3)C2)c2ccccc12 (stereo unspecified)	.	-	.	.
O=C(O)CSc1cccc[n+]1[O-]	-	-	-	-
CN(C)c1ccc2c(c1)OC(N)=C(C#N)C2c1cccc(F)c1 (stereo unspecified)	-	?	22µM	?
CSc1ncccc1C(=O)N1CCOc2ccc(C(C)(O)CCn3cccn3)cc2C1 (stereo unspecified)	.	-	.	.
CCOc1c(Cl)cc(/C=N/NC(N)=S)cc1OC	-	-	11µM	-
CCC1CN(Cc2cn[nH]c2-c2ccc(F)cc2)Cc2cc(OC)ccc2O1 (stereo unspecified)	.	-	.	.
O=C(NC(=S)Nc1c(Cl)cc(Cl)cc1Cl)c1ccccc1	.	-	4.5µM	-
Cc1ccc(Cl)c2c(N=Nc3ccccc3)c(O)[nH]c12	.	?	8.9µM	-
CC(C)C(NS(C)(=O)=O)c1nnc2n1CCN(Cc1ccc(Cl)cc1)CC2 (stereo unspecified)	.	-	.	.
O=C(NC(=S)Nc1cccc(NC(=S)NC(=O)c2ccccc2)c1)c1ccccc1	.	-	-	-
COc1ccc2c(C)cc(SCC(=O)N3CCOCC3)nc2c1	-	-	25µM	?
Cc1cccc2c(N3CCCC3)nc(CNS(=O)(=O)c3ccc4ccccc4c3)nc12	.	-	.	.
CCOC(=O)NC(=O)/C(C#N)=N\Nc1cccc(Cl)c1	-	16µM	-	-
CCN(Cc1ccncc1)Cc1ccc2c(c1)CN(C(=O)c1ccc(C)cc1)CCO2	.	-	.	.
COc1ccc2c(C)cc(SCC(=O)NC3CCCCC3)nc2c1	.	-	?	-
C=C[C@@H]1CN2CCC1C[C@@H]2C(O)c1ccnc2ccc(OC)cc12 (stereo partly specified)	-	.	.	.
N#Cc1sc2nc(-c3cccs3)cc(-c3ccc(Cl)cc3)c2c1N	14µM	-	?	?
CCN(CC)c1ccc2cc(C(N)=O)c(=N)oc2c1	-	?	11µM	?
CC(C)N(C(=S)Nc1cccc(C(F)(F)F)c1)C(C)c1ccccn1 (stereo unspecified)	-	32µM	-	-
CN(C)c1ccc(/C=C/c2cc[n+](C)c3ccc4ccccc4c23)cc1	.	4.5µM	.	-
CCOC(=O)CN1C(=O)S/C(=C/c2ccc(N3CCCCC3)o2)C1=O	?	-	32µM	-
N=C1/C(=C\c2ccc(OC(=O)c3ccco3)cc2)C(=O)N=C2SC=NN12	-	-	-	-
SMILES	Epigenetic reg	PINK1 modulator	Vif-A3F inh	Vif-A3G inh
CCCCN(C)CC(O)Cn1cc(/C=C/C(=O)c2ccc(OCC)cc2)c2ccccc21 (stereo unspecified)	-	-	-	-
CCOC(=O)C1=C(O)c2ccccc2C(=O)/C1=C\c1ccc(CC)cc1	?	-	22µM	?
Cc1cc(N2CCCC2)ccc1NC(=O)COc1ccccc1	.	-	?	-
COc1ccc2[nH]cc(C(=O)CN3CCN(C/C=C/c4ccccc4)CC3)c2c1	10µM	.	.	.
O=C(C1=C[C@@H]2[C@H]3C(=O)N(c4cccc(Cl)c4)C(=O)[C@H]3[C@@H](C(=O)c3ccc(Cl)cc3)N2C=C1)c1ccccc1	-	-	-	-
CC(=O)c1cccc(-c2ccnc3c2CC(C(=O)NCc2ccco2)O3)c1 (stereo unspecified)	.	-	.	0.89µM
Cc1ccc2nc(SCC(=O)Nc3ccc4sc(C)nc4c3)c(C#N)cc2c1	5.6µM	?	11µM	-
Cc1ccc(C2=NN(S(=O)(=O)c3ccccc3)C(c3ccccc3O)C2)cc1 (stereo unspecified)	?	-	25µM	-
c1cncc(OC2CCN(Cc3ccc4c(c3)CN(Cc3ccc5c(c3)OCCO5)CCO4)CC2)c1	.	-	.	.
COc1cc(=O)n2c(c1C(=O)NCc1ccco1)CCN(Cc1ccc3ccccc3c1)CC2	.	-	.	.
Cc1ccc(C(=O)N/N=C(/CC(=O)c2cccs2)C(F)(F)F)cc1	-	45µM	-	-
O=S(=O)(Nc1nc2ccccc2nc1N1CCN(c2ccccn2)CC1)c1ccc(Cl)cc1	-	-	7.9µM	?
CCCCn1c(N)c(N(CC(C)C)C(=O)c2ccncc2)c(=O)[nH]c1=O	.	-	-	-
CC(=O)Nc1ccc(S(=O)(=O)Nc2nc3ccccc3nc2N2CCc3ccccc3C2)cc1	-	-	-	-
COC(=O)c1c(OCc2ccccn2)cc(=O)n2c1CCN(Cc1ccc3nsnc3c1)CC2	.	-	.	.
CCc1ccccc1OCC(=O)Nc1ccc(N2CCCC2)cc1C	.	28µM	?	?
COC(=O)CSc1nc2cc(C)ccc2cc1C#N	16µM	-	.	-
Cc1cnc(SCc2ccccn2)nc1C1CCCN(C(=O)c2noc3c2CCCC3)C1 (stereo unspecified)	.	-	.	.
Cc1cccc(C=Nc2ccccc2C(N)=O)c1	-	-	-	10µM
Cc1ccc(O)c(NC(=S)NC(=O)/C=C/c2ccco2)c1	-	-	-	?
O=c1c2ccccc2nc(/C=C/c2ccc([N+](=O)[O-])o2)n1CCCO	?	-	22µM	?
COc1cc(OC)c(C2Nc3cccc4cccc(c34)N2)c(OC)c1	.	-	11µM	-
O=S(=O)(Nc1nc2ccccc2nc1N1CCc2ccccc2C1)c1ccc(Br)cc1	-	?	22µM	-
COc1ccc(N=Cc2c(O)n(-c3cccc(C)n3)c(=O)c3ccccc23)cc1	-	-	-	-
Cc1cc(N(C)C)cc(C)c1/C=C/c1cc[n+](C)c2ccccc12	.	.	.	-
SMILES	Epigenetic reg	PINK1 modulator	Vif-A3F inh	Vif-A3G inh
Cc1[nH]n(-c2ccccc2)c(=O)c1C=Nc1cccc(F)c1	-	-	-	-
CN(C)c1ccc(/C=N/NC(=O)c2ccccc2Cl)cc1	-	-	-	10µM
COc1cc(OC)cc(C(=O)N2CCCC(n3cc(C(=O)NCC(C)C)nn3)C2)c1 (stereo unspecified)	.	-	.	.
CC(NC(=S)NCCc1ccccc1)C(c1cccs1)N1CCN(Cc2ccccc2)CC1 (stereo unspecified)	-	16µM	-	-
Cc1[nH]c2ccccc2c1/C=N/NC(=O)c1cccc([N+](=O)[O-])c1	-	-	-	-
CN(C)c1ccc(/C=N/NC(=O)c2ccccc2)cc1	-	-	-	?
FC(F)(F)c1ccc(N2CCN(c3ncnc4c3nnn4Cc3ccccc3)CC2)nc1	-	11µM	-	-
CS(=O)(=O)Nc1ccc(C2=NN(S(=O)(=O)c3ccccc3)C(c3cccs3)C2)cc1 (stereo unspecified)	-	-	22µM	?
Cc1ccc(N2C(=O)[C@@H]3[C@H](C2=O)[C@H]2C=C(C(=O)c4ccccc4)C=CN2[C@@H]3C(=O)c2ccc(Cl)cc2)cc1	-	-	11µM	-
COc1ccc(C2Nc3cccc4cccc(c34)N2)cc1	-	-	-	-
COc1ccc(-n2c3c(c(=O)[nH]c2=O)C(C(F)(F)F)(C(F)(F)F)N=C(CC(C)C)N3)cc1	-	-	-	-
